# Test results reported in article PMC5540273 (PLoS ONE, 2017).
# Experiments:
# Conditions in all cases: concentration: 1 μM,replicates: in singlicate; n = 1
# MAP3K15 = test system: MAP3K15
# MAP3K1 = test system: MAP3K1
# MAP3K2 = test system: MAP3K2
# MAP3K3 = test system: MAP3K3
# MAP3K4 = test system: MAP3K4
# MAP4K2 = test system: MAP4K2
# MAP4K3 = test system: MAP4K3
# MAP4K4 = test system: MAP4K4
# MAP4K5 = test system: MAP4K5
# MAPKAPK2 = test system: MAPKAPK2
# MAPKAPK5 = test system: MAPKAPK5
# MARK1 = test system: MARK1
# MARK2 = test system: MARK2
# MARK3 = test system: MARK3
# MARK4 = test system: MARK4
# MAST1 = test system: MAST1
# MEK1 = test system: T1, MEK1
# T1 construct: gene MAP2K1
# MEK2 = test system: T2, MEK2
# T2 construct: gene MAP2K2
# MEK3 = test system: T3, MEK3
# T3 construct: gene MAP2K3
# MEK4 = test system: T4, MEK4
# T4 construct: gene MAP2K4
# 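Note: KINOMEscan kinase panel screen.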
SMILES,%Inh (MAP3K15),%Inh (MAP3K1),%Inh (MAP3K2),%Inh (MAP3K3),%Inh (MAP3K4),%Inh (MAP4K2),%Inh (MAP4K3),%Inh (MAP4K4),%Inh (MAP4K5),%Inh (MAPKAPK2),%Inh (MAPKAPK5),%Inh (MARK1),%Inh (MARK2),%Inh (MARK3),%Inh (MARK4),%Inh (MAST1),%Inh (MEK1),%Inh (MEK2),%Inh (MEK3),%Inh (MEK4)
COc1cc2c(Nc3ccc(NC(=O)c4ccccc4)cc3)ncnc2cc1OCCCN1CCOCC1 [GSK301329],0%,9%,11%,0%,47%,0%,6%,11%,63%,23%,0%,0%,0%,0%,0%,0%,86%,86%,0%,5%
CS(=O)(=O)c1cccc(CNc2nc(Nc3ccc4c(c3)[C@@H]3C[C@@H]4CNC3=O)ncc2C(F)(F)F)c1,0%,0%,65%,47%,0%,68%,68%,40%,0%,0%,0%,8%,24%,67%,44%,0%,39%,80%,75%,89%
Cn1ccc2ncnc(Oc3ccc(NC(=O)Nc4cncc(C(F)(F)F)c4)c(Cl)c3)c21,0%,0%,0%,0%,3%,0%,0%,0%,0%,0%,0%,0%,23%,0%,11%,6%,0%,0%,0%,1%
CCN1CCN(CCCC(=O)Nc2n[nH]c3nc(-c4ccc(O)cc4)c(Br)cc23)CC1 [SB-731579],0%,0%,0%,0%,0%,0%,0%,7%,5%,17%,0%,35%,20%,0%,14%,65%,0%,0%,15%,0%
CCOC(=O)N1CCC(n2cnc(-c3ccc(F)cc3)c2-c2ccnc(N)n2)CC1 [SB-219952],36%,29%,6%,11%,6%,0%,0%,9%,4%,24%,13%,15%,17%,0%,28%,2%,3%,27%,45%,18%
C[C@@H]1CCN(C(=O)N2CCCC2)C[C@@H]1N(C)c1ncnc2[nH]ccc12,31%,36%,17%,16%,7%,0%,8%,0%,0%,0%,8%,0%,50%,46%,5%,0%,18%,0%,29%,13%
O=C(NOCC1CC1)c1cc(Br)c(F)c(F)c1Nc1ccc(I)cc1Cl,0%,0%,0%,0%,0%,0%,0%,0%,0%,0%,0%,0%,13%,0%,0%,0%,31%,58%,15%,0%
Cc1nnc(-c2ccc3occ(-c4ccc(S(C)=O)cc4)c3n2)o1 (stereo not shown),0%,0%,0%,0%,1%,0%,44%,0%,38%,0%,0%,0%,0%,0%,0%,0%,0%,0%,0%,0%
Cc1cccc(-c2nc(Nc3ccncc3)c3sccc3n2)n1 [GW869641],30%,37%,44%,28%,0%,50%,5%,37%,11%,0%,9%,23%,34%,20%,30%,23%,25%,20%,32%,35%
Cl.c1ccc(Oc2ccc(Nc3ccnc4cc(-c5ccc(CN6CCNCC6)o5)ccc34)cc2)nc1 [GW567142],3%,1%,0%,0%,0%,0%,0%,0%,13%,0%,0%,0%,0%,39%,0%,0%,87%,90.9%,0%,19%
COC(=O)c1cccc(NC(=O)NC2CCN(c3ccnc(Nc4cc(OC)c(OC)c(OC)c4)n3)C2)c1 (stereo not shown) [GSK1379767],0%,0%,0%,0%,7%,0%,3%,15%,35%,0%,0%,0%,0%,0%,7%,15%,0%,17%,0%,26%
